High-throughput results (PubChem BioAssay)
Only a sample is shown.
aSyn 5UTR act = Activators via SNCA 5'UTR binding, MLPCN. alpha-synuclein 5'UTR reporter, activators screen. activity score, % (tested at 7.5 µM), hits read low. 300,000 compounds, 7.1% hits; in the data active means activity score below about -60%
Starred values were filed as active, the others as inactive.

SMILES	aSyn 5UTR act
Cc1ccc(NC(=O)CSC2=C(C#N)C(c3ccco3)CC(=O)N2)cc1 (stereo not drawn)	-148*
Cc1cccc2c1-c1sc(C(=O)NCCCN3CCCC(C)C3)cc1CO2 (stereo not drawn)	69
CN(Cc1nccs1)C(=O)c1ccc2nc(Cc3ccccc3F)oc2c1	-131*
COc1ccc2nc(NC(=O)CSc3nnnn3C)sc2c1	-122*
CC(=O)c1ccc2noc(-c3cccc(C)c3)c2c1	-99*
O=C(NCc1cccs1)c1cc2c(s1)CCCC2	-142*
COc1ccc(NC(=O)c2cc3cc(OC)ccc3oc2=N)cc1	-63*
COc1ccc(-c2nc(-c3ccc(Br)cc3)no2)c(OC)c1	-105*
COc1ccccc1NC(=O)c1coc(=O)c(Br)c1	-63*
O=C(Nc1ccc(NC(=O)c2ccco2)nc1)c1cccc(F)c1	-134*
Cc1ccc(O)c(-c2cc3ccccc3[nH]2)c1	-131*
Cc1ccccc1OC(C)C(=O)Nc1ccc2c(c1)OCCO2 (stereo not drawn)	-71*
CN1N=C2c3ccccc3CCC2C1c1ccc(C(F)(F)F)cc1 (stereo not drawn)	-72*
Oc1cccc(Nc2c3ccccc3nc3ccccc23)c1	-81*
N=C1C(c2nc3ccccc3[nH]2)=C(O)CN1C1CCCCC1	-116*
CC(=O)N/C(N)=N/c1nc2cc(C)ccc2o1	-63*
Cc1ccc(/C=N/Nc2ccc(C(=O)O)cc2)o1	-70*
COc1ccc(-n2nc3cc(C)c(NC(=O)c4cccnc4)cc3n2)cc1	-83*
CC(=O)Nc1ccc(-c2cn3c(n2)SCC3)cc1	-83*
O=C(CCCN1C(=O)S/C(=C\c2ccccc2)C1=O)NNC(=O)c1ccccc1O	83
CSc1ccccc1C(=O)NCCSc1ccccc1	-66*
Fc1ccc(CSc2nnc3ccccn23)c(Cl)c1	-92*
O=C(N/N=C/C(Br)=C/c1ccccc1)c1cc(-c2ccco2)[nH]n1	-62*
Clc1cccc(/C=N\Nc2nccs2)c1	-168*
CC(=O)Oc1ccc(-c2csc(Nc3cccc(C)n3)n2)cc1	-250*
SMILES	aSyn 5UTR act
Cc1nc2ncccn2c1-c1csc(Nc2ccc(N(C)C)cc2)n1	70
O=c1c2ccccc2nc2c3ccccc3c(NCCN3CCOCC3)nn12	-345*
COc1ccc(C(=O)Nc2ccc3[nH]ccc3c2)cc1OC	-134*
COc1ccc(NC(=O)Nc2ccccc2F)cc1	-134*
COc1ccc(/C=C/c2ccncc2)cc1	-96*
Cc1ccc(OCc2nc(-c3cccs3)no2)c([N+](=O)[O-])c1	-64*
O=C(c1cccs1)N(C(=O)c1cccs1)c1ccc(Br)cn1	-144*
COc1cccc(-c2cc(C(=O)NC3CCCCC3)no2)c1	-202*
NS(=O)(=O)c1cccc(NC(=O)CCSc2ccccc2Cl)c1	-120*
O=C(/C=C/c1ccco1)Oc1cc(Br)cc(/C=N/NC(=O)c2ccccc2O)c1	96
Cc1c(N/N=C(\C#N)C(=O)c2ccc(Cl)cc2)c(=O)n(-c2ccccc2)n1C	86
Cc1cc(NC2CCCC2)n2ncc(-c3ccccc3)c2n1	60
CC(=O)Nc1ccc2c(c1)c1ccccc1n2C(C)=O	-65*
O=C(c1ccccc1)N1C(=O)C(c2ccccc2)Oc2ccccc21 (stereo not drawn)	82
CC(=O)Oc1oc(-c2ccccc2)nc1/C=N/c1ccccn1	-72*
Cc1ccc(C(=O)c2coc3ccc(O)c(Cl)c23)cc1	-163*
CCOC(=O)CSc1nc(-c2ccncc2)ccc1C#N	-138*
Cc1ccc(C2=NCN(c3ccc(C(=O)O)cc3)C(=S)N2)cc1	-117*
Cc1cc(=O)n2[nH]c(-c3ccc(F)cc3)cc2n1	-64*
CC1CCc2c(sc(NC(=S)NC(=O)c3ccccc3)c2C#N)C1 (stereo not drawn)	-74*
O/N=C/c1ccc(OCc2ccccc2)c(Br)c1	-142*
COc1ccccc1C(CCNCc1ccc(N(C)C)cc1)c1ccc(OC(C)C)cc1 (stereo not drawn)	135
O=C(Oc1c(CN2CCOCC2)cc(Cl)c2cccnc12)c1ccccc1Cl	105
O=C(CSc1nc(-c2ccccc2)ns1)N1CCOCC1	-110*
Cc1ccc2oc(-c3ccc(NC(=O)c4cccnc4)cc3)nc2c1	-162*
SMILES	aSyn 5UTR act
O=C(CCS(=O)(=O)c1ccccc1)N(CCCN1CCOCC1)c1nc2ccccc2s1	-106*
COc1ccc(Nc2nc(C)c3ccccc3n2)cc1	-111*
COc1cc(Cl)ccc1OCc1cc(C(=O)N(C)CC2CCCCO2)no1 (stereo not drawn)	-139*
COCCCOc1ccnc(CS(=O)c2nc3ccccc3[nH]2)c1C (stereo not drawn)	-111*
O=c1[nH]c2ccccc2nc1-c1cccs1	-152*
COc1ccc(/C=C/c2nc(-c3ccccc3O)n[nH]2)cc1OC	-132*
Clc1ccc2nc(COc3ccccc3)[nH]c2c1	-151*
S=C(N/N=C/c1ccco1)NC1CC2CCC1C2 (stereo not drawn)	-90*
O=C(/C=C/Nc1ccc(F)cc1Br)c1ccccc1	70
Cc1ccc(-n2nnnc2Sc2ccc(S(=O)(=O)NCCN(C)C)cc2[N+](=O)[O-])cc1	-93*
Cc1ccc(/C=C2\SC(=S)N(CCCC(=O)Nc3cccnc3)C2=O)cc1	79
O=C(CCl)Nc1cc(SCC(O)CO)cc([N+](=O)[O-])c1 (stereo not drawn)	110
COc1ccc(-c2csc(-c3cccs3)n2)c(OC)c1	-126*
O=C(C[n+]1cn(C(F)F)c2ccccc21)c1ccc(OC(F)F)cc1	-129*
CCOc1ccc(NC(=O)c2oc3ccccc3c2NC(=O)CC)cc1	-123*
C(=N\Nc1nncc2ccccc12)/c1ccccc1	-75*
Cc1ccc(NC(=O)c2ccc(Cl)nc2)cc1	-116*
COC(=O)C1C(=O)C(C(=O)/C=C/c2ccccc2)C(=O)CC1(C)C (stereo not drawn)	-134*
Nc1cccc2nc3ccccc3cc12	101
C/C(N)=C(/C#N)C(=O)CSc1nnc(Nc2ccccc2C)s1	-77*
COc1ccc(C(=O)N=c2sc3c(C)ccc(OC)c3n2C)cc1OC	-295*
S=C(c1ccc(-c2ccc(Cl)cc2Cl)o1)N1CCCCC1	-208*
O=C(CSc1ccc(Cl)cc1)Nc1cccc(-c2nc3ccccc3[nH]2)c1	-89*
COc1ccccc1-c1cc(C(=O)NC2CCN(C)CC2)c2ccc(Cl)c(C)c2n1	101
Cc1ccc(OCc2cc(C(=O)NC(C)Cc3cccnc3)no2)cc1C (stereo not drawn)	-82*
SMILES	aSyn 5UTR act
Cc1nc(NC(=O)c2ccc(F)cc2)nc2cc3c(cc12)OCO3	-120*
Cc1nc(C(C)NC(=O)c2cc(COc3ccc(C)c(C)c3)on2)c(C)s1 (stereo not drawn)	-82*
Cc1coc2c1C(=O)C(=O)c1c-2ccc2c(C)cccc12	-64*
Cc1ccc(-c2cc(C(=O)NCc3ccco3)c3ccccc3n2)s1	-65*
CCN(CCO)c1ccc(N=Nc2cc(C)[nH]n2)cc1	102
COc1ccc(Cl)cc1-c1nc(-c2ccc(Br)o2)no1	-123*
O=C(NC1CCCCC1)c1cc(-c2ccccc2O)on1	-145*
